# L3MBTL1 block: blocks human L3MBTL1. AlphaScreen L3MBTL1–H3K9me1 peptide binding. Potency, µM (titrated, usually from 57.1 µM), inactives show at the highest dose activity, negative = inhibition, actives largely listed as inhibitors. actives 0.66% (n = 230,000); note: % is set by controls: 0 for no effect and ±100 for the full control effect; nearly all actives have a fitted effect of over 60% in size
#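 Displacement of a biotinylated histone H3(1-15) peptide monomethylated at Lys9 (75 nM) from L3MBTL1 (50 nM) was measured by AlphaScreen after a 30 min room-temperature compound incubation; cefsulodin titration served as intraplate control.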
# G9a inh: G9a (human) methyltransferase inhibition | actives 8.8% (n = 350,000) | Q96KQ7 | AID 504332 | Potency, µM (highest dose often 102 µM), for inactives: at the top dose activity, negative = inhibition, actives largely listed as inhibitors | G9a H3K9 monomethylation, AlphaScreen, 2 h; note: % is set by controls: 0 for no effect and ±100 for the full control effect; nearly all actives have a fitted effect of over 75% in size
# Target sequence (Q96KQ7 913-1193 limits assumed): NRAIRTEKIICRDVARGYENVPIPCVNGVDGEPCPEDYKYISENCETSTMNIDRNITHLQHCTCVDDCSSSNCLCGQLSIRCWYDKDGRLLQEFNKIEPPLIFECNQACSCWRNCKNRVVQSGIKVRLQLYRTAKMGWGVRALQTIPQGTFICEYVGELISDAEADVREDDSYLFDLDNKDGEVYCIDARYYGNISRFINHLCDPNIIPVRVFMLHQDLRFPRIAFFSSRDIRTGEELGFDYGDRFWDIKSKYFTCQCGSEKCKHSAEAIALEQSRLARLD
#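 Signal arises when biotinylated H3K9 peptide, once monomethylated, bridges streptavidin donor and antibody-captured acceptor beads. Enzyme at 20 nM was preincubated 15 min with test compounds; peptide 500 nM and SAM 20 uM then reacted for 2 h.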
# Sfp inh: Sfp phosphopantetheinyl transferase inhibition; Q9F4F7; Potency, µM, without a hit: largest response in the series, negative = inhibition, usual class: inhibitors; actives 3.5% (n = 310,000); Biochemical Sfp PPTase activity, qHTS;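 note: the enzyme is Sfp with the accession as filed and its product quenches rhodamine fluorescence; 0% = enzyme reaction without inhibitor and -100% = no enzyme wells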
#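 Reaction rates are the 30-min fluorescence difference (ex 525, em 598 nm) in wells containing 15 nM Sfp, 5 uM rhodamine-CoA and 12.5 uM BHQ-2-YbbR at pH 7.6 with 10 mM MgCl2.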
# HP1b binding inh: blocks HP1-beta chromodomain binding to methylated histone tails. AlphaScreen HP1-beta / biotin-H3K9me3 peptide binding. P83916. Potency, µM (titrated, usually from 114 µM), for the others: at the top dose activity change, negative = inhibition, hits mostly inhibitors. actives 0.56% (n = 390,000); note: nearly all actives have a fitted effect of over 70% in size
# Target sequence (P83916 whole entry, looked up): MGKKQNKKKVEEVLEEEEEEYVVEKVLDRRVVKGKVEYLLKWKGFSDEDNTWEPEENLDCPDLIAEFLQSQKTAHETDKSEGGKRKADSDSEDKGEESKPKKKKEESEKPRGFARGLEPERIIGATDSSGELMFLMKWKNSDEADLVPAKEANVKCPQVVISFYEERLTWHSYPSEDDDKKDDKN
#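 HP1-beta protein (50 nM final) preincubated 30 min at room temperature with biotinylated H3(1-18)K9me3 peptide (50 nM) in PBS pH 7.4, 0.01% Tween-20, then compound added for 30 min. AlphaScreen streptavidin donor/nickel chelate acceptor beads (10 ug/mL final), 30 min dark, luminescence read.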
# BAZ2B inh: inhibitors of human BAZ2B bromodomain. Q9UIF8. AlphaScreen BAZ2B-H3K14Ac peptide displacement. Potency, µM (series often up to 114 µM), for inactives: at the highest dose activity change, negative = inhibition, usual class: inhibitors. actives 4.4% (n = 360,000); note: % is set by controls: 0 for no effect and ±100 for the full control effect; nearly all actives have a fitted effect of over 60% in size
#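 BAZ2B (50 nM) with biotin-H3(5-23)K14Ac peptide (50 nM) in PBS pH 7.4, 0.01% Tween-20, preformed 30 min, then compound 30 min at room temperature; top concentration 110uM. AlphaScreen streptavidin donor/nickel chelate acceptor beads (10 ug/mL final), 20 min dark, signal read.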
# JMJD2A Tudor: JMJD2A Tudor domain (human) inhibition; AlphaScreen JMJD2A-Tudor / H3K4me3 peptide binding; O75164; AID 504339; actives 4.4% (n = 390,000); Potency, µM (doses to about 114 µM), inactives show at the top dose activity change, negative = inhibition, most hits filed as inhibitors; note: % is set by controls: 0 for no effect and ±100 for the full control effect; nearly all actives have a fitted effect of over 50% in size
# * marks the source's active call; other numbers are inactive results; ? = inconclusive; . = not tested or not shown; [ ] = dose if it differs, or a comment. Hits are enriched below; roughly 12% of the tested compounds scored in any of these assays. Calls come from the whole dose curve; as a rule, active = well fitted curve in the direction sought with a large enough effect; inconclusive = small, poorly fitted or top-dose-only effect, or another doubt; inactive = no such curve, though single readings can be large; an effect the other way counts as inactive or inconclusive. Potency is the fitted concentration of half-maximal effect.
SMILES,L3MBTL1 block,G9a inh,Sfp inh,HP1b binding inh,BAZ2B inh,JMJD2A Tudor
Cc1ccc(NC(=O)CSc2ccc(-c3ccco3)nn2)c(C)c1,.,-3%,56µM*,17%,2%,-14%
CC(C)NC(=S)N/N=C1\CCCCC1C1CCCCC1 (stereo unspecified),.,22µM*,-22%,-45%,?,?
CC1=C(C)/C(=N\OS(=O)(=O)c2ccccc2)C=CC1=O,.,16µM*,40µM*,?,40µM*,56µM*
CCOC(=O)c1c(-c2ccc(OC)cc2)oc2ccc(OCc3ccccc3C)cc12,.,88%[59 µM],.,75%,66%,83%
CCOC(=O)c1ccc(NC2c3ccccc3C(=O)N2c2ccccn2)cc1 (stereo unspecified),.,50µM*,-21%,15%,-1%,-18%
Cn1c(N)c(C(=O)COC(=O)Cc2ccc(Br)cc2)c(=O)n(C)c1=O,0%,.,.,20%,.,-4%
Cc1ccc(/C=C/C(=O)NCc2ccncc2)cc1,9%,-9%,15%,42%,-2%,-6%
C=CCn1c(-c2ccc(C)cc2)nc2ccccc21,.,21%,7%,34%,-4%,5%
Cc1cccc(C(=O)N2CCNC(=O)C2CC(=O)Nc2ccc(F)cc2)c1 (stereo unspecified),.,3%[59 µM],.,34%,-2%,4%
CC(C)OC(=O)c1ccccc1C(=O)c1ccc(N)c([N+](=O)[O-])c1,-7%,13µM*,7%,0%,-26%,-30%
COc1ccc(Cl)cc1NC(=O)CN(C)C(=O)Cc1ccc2c(c1)CCC2,.,.,-5%,34%,-14%,-10%
Cc1ccc(NCc2n[nH]c(=S)n2Cc2ccccc2)cc1Cl,?,18µM*,5%,-3%,?,?
O=C(CSc1nc2c([nH]c3ccccc32)c(=O)n1-c1ccccc1)N1CCCc2ccccc21,.,3%[59 µM],.,11%[57 µM],1%,-6%
Cc1cccc(CCNC(=O)c2ccc3c(c2)nc2n3CCCCC2)c1,.,1%[59 µM],.,25%[57 µM],4%,0%
CCc1cccc(NS(=O)(=O)c2c(C)nc3scc(C)n3c2=O)c1,.,28µM*,16%,-17%,8%,-13%
CC1CCN(c2ccc(S(=O)(=O)N3CCC(C)CC3)cc2N)CC1,.,3%,5%,22%,-31%[57.1 µM],-14%
CC1=CC(C)(C)NC(=S)N1c1cccc(C)c1,-5%,28%[12.7 µM],1%,13%[57 µM],0%,-13%
CN1CCN(CCC(=O)N2c3ccccc3Sc3ccc(Cl)cc32)CC1,-13%,?,89µM*,-4%,79µM*,?
O=C(NCc1ccco1)C1c2ccccc2Oc2ccccc21,?,?,40µM*,1%,-9%,50µM*
COc1ccc(NC(=S)NCCSc2ccc(Cl)cc2)c(OC)c1,?,13µM*,?,-21%,?,-33%
C[C@H](CN1c2ccccc2Sc2cccnc21)N(C)C,.,?,13%,.,.,.
Cc1ccc(N2CC(NC(=O)C3CCCC3)CC2=O)cc1 (stereo unspecified),.,2%[59 µM],.,24%,-7%,-16%
CCc1nnc(SCC(=O)Nc2cc(Cl)c(OC)cc2OC)c2cc3oc(C)cc3n12,.,-16%[59 µM],.,37%,-13%,-3%
CCOc1cc2nc(-c3ccc(OC)c(OC)c3)nc(N3CCOCC3)c2cc1OC,3%,-7%[2.33 µM],14%,8%,56µM*,-26%
Cc1ccc(NC(=O)N2CC3CCCN3c3ccccc32)c(C)c1 (stereo unspecified),.,-4%[59 µM],.,?,7%,50µM*
CCOc1ccc(NC(=O)CN2C(=O)CC(C)Sc3ccccc32)cc1 (stereo unspecified),.,4%[59 µM],.,28%,1%,-1%
